Marburg entry inh = blocks Marburg virus binding to or entry into cells | Marburg virus pseudotyped entry inhibition, cell reporter | Potency, µM (titrated, usually from 37.8 µM), hits mostly inhibitors | 300,000 compounds, 1.8% hits | AID 540276; calls by dose curve; tested in HEK293 cells
Vaccinia Venus = vaccinia inhibition (Venus reporter); Vaccinia virus Venus reporter expression, fluorescence; Potency, µM (titrated, usually from 36.5 µM), most hits filed as inhibitors; 330,000 compounds, 0.46% hits; AID 720580; calls by dose curve; tested in A549 cells; further: nearly all actives have a fitted effect of over 30% in size
HCV inh = blocks hepatitis C virus | Huh7.5.1 HCVcc-Cre infection, luciferase reporter, 44 h | Potency, µM (doses to about 41.8 µM), hits mostly inhibitors | 340,000 compounds, 3.4% hits | AID 651820; active means well fitted inhibition curve with a large enough effect; inconclusive means small, poorly fitted or top-dose-only effect, or another doubt; inactive means no such curve, though single readings can be large or run the other way
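Reporter virus HCVcc-Cre (~0.5 moi) infects cells exposed to compound; seeding density 1,000 cells/well with 4 h settling beforehand. Luminescence, 15 sec read, taken 44 h post-infection following a 15 min RT substrate incubation.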
Vaccinia mCherry = inhibitors of vaccinia virus infection (mCherry reporter signal); Potency, µM (doses to about 36.5 µM), hits mostly inhibitors; Vaccinia virus mCherry reporter infection, fluorescence; AID 720579; 310,000 compounds, 0.63% hits; calls by dose curve; tested in A549 cells; further: nearly all actives have a fitted effect of over 35% in size
LASV entry inh = blocks Lassa virus binding to or entry into cells | Lassa virus pseudotype entry inhibition, cell reporter | Potency, µM (series often up to 37.9 µM), hits mostly inhibitors | 300,000 compounds, 1.2% hits | AID 540256; calls by dose curve; tested in HEK293 cells; further: nearly all actives have a fitted effect of over 50% in size
A number is an active result; - = inactive; ? = inconclusive; . = not tested or not shown; [ ] = remark or other dose. Shown are actives, neighbours in structure and some others; about 4.6% of the full set was active somewhere.

SMILES	Marburg entry inh	Vaccinia Venus	HCV inh	Vaccinia mCherry	LASV entry inh
COc1ccc2sc(N(CCCN(C)C)C(=O)c3ccc(S(=O)(=O)N4CCCC4)cc3)nc2c1	-	-	?	-	-
CC(C)CO/N=C1\C[C@@H](O)[C@@H](O)[C@@H]2[C@@H]3C(=O)N(Cc4ccc5c(c4)OCO5)C(=O)[C@@H]3CC[C@H]12	-	.	.	.	.
COc1ccc(CCNC(=O)Cc2c(C)c3ccc(O)c(C)c3oc2=O)cc1OC	-	-	.	-	-
COc1ccc(C(=O)C2CCCN(Cc3cccn3-c3ccc(Cl)cn3)C2)c(OC)c1 (stereo unspecified)	?	-	8.91µM	-	?
Cn1c(N)c(C(=O)COC(=O)c2cc(S(=O)(=O)N3CCOCC3)ccc2F)c(=O)n(C)c1=O	7.1µM	?	?	-	-
COc1ccc(Cl)cc1C(=O)C1CCCN(Cc2cnc(C)s2)C1 (stereo unspecified)	-	-	-	-	11.2µM
COc1cc(/C=C2/SC(=NCc3ccccc3)N(Cc3ccccc3)C2=O)ccc1O	-	-	-	-	-
COc1ccc(Cc2ccccc2C(=O)O)cc1	?	-	-	-	-
COc1cc(/C=C2\C[C@H]3[C@@H]4CC=C5C[C@@H](N6CCCC6)CC[C@]5(C)[C@H]4CC[C@]3(C)[C@H]2O)cc(OC)c1OC	10µM	-	7.1µM	-	-
O=c1[nH]c(CN2CCN(c3ccccc3Cl)CC2)nc2ccsc12	-	-	-	-	-
Cc1ccc(NC(=O)CSc2n[nH]c(-c3ccccn3)n2)cc1	4.47µM	?	?	10µM	?
Cc1nc2ccc(S(=O)(=O)CCC(=O)Nc3ccc(F)cc3C)cc2s1	.	-	.	-	-
CC1(C)COC(/C=C/c2cccc([N+](=O)[O-])c2)=N1	?	?	?	11µM	?
CC(C)Cc1nc(N2CCN(C(=O)c3ccccc3)CC2)c(C#N)c2c1CCC2	?	.	11µM	.	6.5µM
CCN1CCN(CCCNC(=O)c2cc3c(=O)[nH]c4ccccc4c3s2)CC1	?	-	?	-	?
CN(C)c1ccc(CNC(=O)c2ccc(Cn3c(=O)c4cccn4c4cccnc43)cc2)cc1	.	-	.	-	?
O=C(Nc1ccccc1)ON=C1CCCC1	-	-	-	-	-
O=C(CCc1ccncc1)NC1CCCc2c1cnn2-c1ccc(F)cc1F (stereo unspecified)	?	-	13µM	-	-
Cc1ccc(S(=O)(=O)C(CNC(=O)C(=O)NCCc2ccc(F)cc2)c2cccs2)cc1 (stereo unspecified)	.	-	.	-	-
O=C(Nc1nccs1)c1ccc2ccccc2n1	?	-	-	-	8.9µM
COc1cccc(N2CCN(Cc3nc4ccccc4c(=O)[nH]3)CC2)c1	-	-	-	.	-
O=C(CSc1n[nH]c(-c2ccccn2)n1)Nc1ccc(F)cc1	?	?	?	14.1µM	10µM
CC(C)(C)c1ccc(C(=O)NCCc2csc3nc(-c4ccccc4F)nn23)cc1	.	-	.	-	-
CN(C)CCCNC(=O)c1cc2sc3ccccc3c2s1	?	-	10µM	-	-
Cc1cccc(NC(=O)c2ccc3ccccc3n2)c1C	?	-	-	-	10µM
SMILES	Marburg entry inh	Vaccinia Venus	HCV inh	Vaccinia mCherry	LASV entry inh
O=C(COc1ccccc1C(=O)c1cnn(-c2ccccc2)c1)Nc1ccc2ccccc2c1	?	-	13µM	-	-
Cc1ccc(S(=O)(=O)Nc2ccc3cn[nH]c3c2)c(C)c1	.	.	-	.	.
Cc1cccc(-n2ncc3c2CCCC3NC(=O)C2=CC(=O)CC(C)(C)O2)c1C (stereo unspecified)	?	-	7.1µM	-	-
Cc1ccc(C(=O)NC(=C(Cl)Cl)S(=O)(=O)c2ccc(C)cc2)cc1	?	?	-	?	?
O=S(=O)(c1ccc2c(c1)C(=NO)c1cc(S(=O)(=O)N3CCCCC3)ccc1-2)N1CCCCC1	?	1.4µM	5µM	1.8µM	6.3µM
Cc1ccc(C(=O)N[C@@H](C)CN2C3=NC[C@H](Cc4ccccc4)N3C[C@H]2Cc2ccc(O)cc2)cc1Br	.	13µM	-	?	.
COc1ccc(N2CCN(Cc3nc4sc(C)c(C)c4c(=O)[nH]3)CC2)cc1	-	-	-	-	-
CCN=C1S/C(=C\c2ccc(O)c(OCC)c2)C(=O)N1CC	?	?	?	?	13µM
Cc1cc(/C=N/Nc2ncnc(N)c2[N+](=O)[O-])c(C)n1-c1ccccc1	?	-	?	?	1.1µM
CSC1=C(C#N)C(c2ccc(Cl)cc2)C2=C(CC(C)(C)CC2=O)N1 (stereo unspecified)	?	-	11µM	-	?
COCCNC(=O)c1ccc(Cn2c(SCC(=O)NC(C)C)nc3ccccc3c2=O)cc1	.	-	.	-	-
COc1cccc(CO[C@H]2C=C[C@@H](c3ccccc3)O[C@H]2CO)c1	-	.	.	.	.
CCC(C)(C)NC(=O)C(c1ccc(C)cc1)N(Cc1cccs1)C(=O)c1ccc2c(c1)OCCO2 (stereo unspecified)	14.6µM	-	-	-	?
COc1cc(/C=N/N2C(=O)C3C4c5ccccc5C(c5ccccc54)C3C2=O)ccc1O (stereo unspecified)	?	-	-	-	13µM
Cc1nn(C)c2c1c(-c1ccccc1)cc(=O)n2C(C)C(=O)NCCc1ccc(Cl)cc1 (stereo unspecified)	.	-	.	-	-
COC(=O)CC=C1c2ccccc2[C@@H](OC)[C@@H]1C	-	.	.	.	?
Clc1ccc(-c2n[nH]c3c2CCCC3)cc1	-	-	10µM	-	-
O=C1NC(Cc2ccccc2)c2nc3ccc(Cl)cc3c(=O)n2-c2ccccc21 (stereo unspecified)	.	.	-	.	.
O=C(c1cnn(-c2nccc(-c3ccccc3F)n2)c1C1CC1)N1CCN(CCO)CC1	.	-	.	-	.
Cc1ccc2c(Cl)cc(Cl)c(O)c2n1	11µM	?	?	?	?
COc1cc2c(cc1NC(=O)C(C)OC(=O)C1CC(=O)N(Cc3ccco3)C1)oc1ccccc12 (stereo unspecified)	-	-	14µM	-[1.46 µM]	-
O=[N+]([O-])c1cccc(/C=C/c2ccccc2)c1	.	-	.	-	.
Oc1c(Cl)cc(Cl)c2cccnc12	.	?	-	-	.
Cc1cccc(NC(=O)c2sc3nc4c(cc3c2N)CN(C(C)C)CC4)c1	-	-	.	-	?
COc1cc(C)cc(C(=O)C=Cc2ccccc2)c1O	?	-	-	-	-
CC(OC(=O)CCc1cc(C(C)(C)C)c(O)c(C(C)(C)C)c1)C(=O)NC1CC1 (stereo unspecified)	?	-	?	12.6µM	?
Cc1cccc(N2CC(c3nc4ccccc4n3CCC3CCCCC3)CC2=O)c1 (stereo unspecified)	-	-	.	-	?
CCCC[n+]1c(/C=C/c2ccc(N(C)C)cc2)sc2ccccc21	.	-	.	?	.
Clc1ccc(-c2n[nH]c3c2CCC3)cc1Cl	-	-	-	-	?
COc1ccc(CCN2C(=O)CSC2=Nc2ccc(C(C)C)cc2)cc1OC	?	-	-	-	1.4µM

Screens: PubChem, National Center for Advancing Translational Sciences (NCATS)
